An excerpt weighted towards active compounds, which were near 1.3% of everything screened.
SRC1 inh = inhibits human SRC1 coactivator; HEK293 GAL4-SRC1 luciferase reporter, luminescence; inhibition, % at 3.6 µM; 360,000 compounds, 0.12% hits;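 active = inhibition above the campaign mean plus 3 SD, with each screening campaign given its own cutoff, cut at about 60% in these data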;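 note: 0% = DMSO treated cells and 100% = gossypol at 36 µM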
NR5A2 inv ag = suppresses constitutive activity of human LRH-1; O00482; HEK293T StAR-luciferase reporter, LRH-1 transfected, 24 h; inhibition, % at 3.6 µM; 360,000 compounds, 0.13% hits; AID 602396;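 active = inhibition above the mean inhibition of all tested compounds plus 3 SD, cut at about 73% in these data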;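 note: 0% = DMSO wells and 100% = reporter-only cells lacking LRH-1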
SRC2 inh = human SRC2 (NCOA2) inhibition; inhibition, % at 9 µM; Q15596; HEK293 GAL4-SRC2 luciferase reporter, luminescence; 370,000 compounds, 0.17% hits;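 active = inhibition above the mean inhibition of all tested compounds plus 3 SD, set per campaign, cut at about 52% in these data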;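 note: 0% = DMSO treated cells and 100% = cells given Gossypol at 36 µM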
NCOA3 inh = human NCOA3 inhibition | Q9Y6Q9 | HEK293 GAL4-SRC3 luciferase reporter, luminescence | 360,000 compounds, 0.17% hits | inhibition, % at 3.6 µM;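 active = inhibition above a per-campaign cutoff, the mean of all compounds plus 3 SD, cut at about 60% in these data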;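 note: 0% = DMSO-treated cells and 100% = gossypol-treated cells at 36 µM; higher means less SRC3-driven luciferase light from the GAL4 reporter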
NR2F2 inh = blocks human COUP-TFII nuclear receptor; P24468; HEK293T NGFI-A luciferase reporter, luminescence; inhibition, % at 8.6 µM; 370,000 compounds, 0.7% hits;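 active = inhibition above a per-plate cutoff, mean inhibition of test wells between control levels plus 3 SD, cut at about 38% in these data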;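 note: cells cotransfected with COUP-TFII expression vector driving the NGFI-A reporter; 0% = median of COUP-TF2 test wells and 100% = reporter-only cells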
Target sequence (P24468 whole entry, looked up): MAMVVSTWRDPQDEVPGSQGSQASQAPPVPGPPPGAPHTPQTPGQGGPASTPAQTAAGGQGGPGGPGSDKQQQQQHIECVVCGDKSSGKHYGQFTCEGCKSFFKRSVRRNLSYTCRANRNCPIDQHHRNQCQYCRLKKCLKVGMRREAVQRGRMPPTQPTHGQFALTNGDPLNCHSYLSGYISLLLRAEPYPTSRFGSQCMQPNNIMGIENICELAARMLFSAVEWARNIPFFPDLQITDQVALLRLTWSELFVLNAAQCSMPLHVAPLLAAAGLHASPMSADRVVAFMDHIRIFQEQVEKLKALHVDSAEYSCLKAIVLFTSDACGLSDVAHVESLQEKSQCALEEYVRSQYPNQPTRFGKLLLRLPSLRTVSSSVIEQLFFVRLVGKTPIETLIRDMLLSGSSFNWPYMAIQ
Gli-Sufu block = Gli-Sufu pathway antagonism; Sufu-KO-LIGHT fibroblasts, Gli luciferase reporter luminescence; AID 588413; 340,000 compounds, 0.74% hits; inhibition, % at 5 µM;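 active = inhibition above about 55%, limit read from the data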;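 note: 0% = DMSO-treated cells and 100% = wells with medium but no cells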
Gal4-VP16 ctr = inhibits VP16 reporter, flagging COUP-TFII antagonist hits | HEK293 Gal4-VP16 luciferase reporter, luminescence | AID 687007 | 2,500 compounds, 25% hits | shares compounds with NR2F2 inh | inhibition, % at 8.5 µM; in the data active = inhibition above about 13%
COUP-TFII conf = COUP-TFII (NR2F2) inhibition, confirmation assay; HEK293 NGFI-A luciferase reporter, luminescence; shares compounds with NR2F2 inh; inhibition, % at 8.5 µM; 2,500 compounds, 45% hits;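 active = mean inhibition over three repeats above a set limit taken from the earlier primary screen, cut at about 38% in these data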;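 note: 100% = cells given the luciferase reporter alone without the COUP-TF2 vector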
Numbers without * were called inactive; x = no result given.

SMILES	SRC1 inh	NR5A2 inv ag	SRC2 inh	NCOA3 inh	NR2F2 inh	Gli-Sufu block	Gal4-VP16 ctr	COUP-TFII conf
CC1OC(OC2CC(O)C3(CO)C4C(O)CC5(C)C(C6=CC(=O)OC6)CCC5(O)C4CCC3(O)C2)C(O)C(O)C1O (stereo unspecified)	90.1*	103.0*	72.8*	91.9*	83.6*	3.9	53.0*	80.3*
CCC(C)C1NC(=O)C(NC(=O)C(CC(C)C)N(C)C(=O)C2CCCN2C(=O)C(C)O)C(C)OC(=O)C(Cc2ccc(OC)cc2)N(C)C(=O)C2CCCN2C(=O)C(CC(C)C)NC(=O)[C@H](C)C(=O)[C@H](C(C)C)OC(=O)CC1O (stereo partly specified)	95.2*	96.9*	78.4*	93.9*	90.6*	89.9*	21.3*	87.5*
NC(=S)c1cn(C2OC(CO)C(O)C2O)c2ncnc(N)c12 (stereo unspecified)	88.5*	94.4*	71.2*	88.3*	68.2*	-48.9	52.7*	68.1*
CN1C2(C)c3ccccc3C1(c1ccccc1)c1ccccc12	x	x	-11.2	x	14.3	x	x	x
CCC(C)C(NC(=O)CCCNC(=O)CCC(=O)OC1O[C@H]2OC3(C)CC[C@H]4[C@H](C)CCC(C1C)C24OO3)C(=O)O (stereo partly specified)	47.5	89.8*	-24.2	68.2*	49.2*	x	-1.2	46.5*
COP(=O)(OC)OC=C(Cl)Cl	x	x	-0.6	x	9.4	x	x	x
N#Cc1ccc(NC(=S)N2Cc3ccc(Br)cc3-n3nncc3C2)cc1	x	x	10.1	x	10.5	x	x	x
CCOC(=O)[C@]12Cc3cc(C)ccc3[C@H]1N(C1CCCCC1)C(=O)c1cc(OC)ccc12	x	94.0*	19.4	x	52.3*	x	25.5*	35.8
COC(=O)C1C(OC(=O)c2ccccc2)CC2CCC1[N+]2(C)C (stereo unspecified)	x	x	-0.2	x	10.9	x	x	x
CC12CC[C@H]3[C@@H](CCC4(O)C[C@H](O)CCC34/C=N/NC(=O)c3ccc(O)cc3)C1(O)CCC2C1=CC(=O)OC1 (stereo partly specified)	-58.8	-37.4	2.5	6.5	-1.6	-0.6	x	x
COC(=O)C1=C(c2ccc(-c3ccccc3)c(F)c2)C[C@@H]2CC[C@H]1N2C(=O)NCCOc1ccc(OC)cc1	11.7	-0.8	25.8	9.2	40.1*	20.1	2.0	6.3
Cc1ccc(N2Cc3ccccc3-n3nncc3C2)cc1	x	x	10.1	x	0.2	x	x	x
CC(=O)OC1(C)CC(C)C(=O)C(C(O)CC2CC(=O)NC(=O)C2)C1 (stereo unspecified)	95.9*	103.2*	65.2*	95.4*	91.4*	89.3*	14.8*	84.5*
COP(=O)(C(=O)Nc1ccccc1)C(CC(C)C)NC(=O)OCc1ccccc1 (stereo unspecified)	x	x	4.9	x	-13.2	x	x	x
CC(=O)N1c2ccccc2C(c2ccccc2)=NCC1C(=O)NCc1ccccc1 (stereo unspecified)	x	x	-9.2	x	-17.8	x	x	x
C[C@@H]1O[C@@H](O[C@H]2C[C@@H](O)[C@]3(CO)[C@H]4[C@H](O)C[C@]5(C)[C@@H](C6COC(=O)C6)CC[C@]5(O)[C@@H]4CC[C@]3(O)C2)[C@H](O)[C@H](O)[C@H]1O (stereo partly specified)	68.7*	98.8*	19.4	57.0	67.8*	1.8	20.6*	58.8*
O=C(NCCN1CCC2(CC1)C(=O)NCN2c1ccccc1)c1ccc(OC(F)(F)F)cc1	x	x	9.3	x	10.3	x	x	x
